Screening data as filed in PubChem BioAssay.
Mtb FBA inh – Mtb fructose-bisphosphate aldolase inhibition | purified M. tuberculosis FBA, fluorescence read-out | inhibition, % at 1 µM | 2.3% of 360,000 active | AID 588726;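 further: 0% = vehicle and 100% = reference inhibitor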
Mtb bLac sens – beta-lactam sensitization of Mtb H37Rv; 0.27% of 330,000 active; inhibition, % at 25 µM; M. tuberculosis H37Rv growth with meropenem, percent inhibition; call rule not given here;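 further: growth measured after seven days incubation then overnight dye step; 0% = bacteria only wells and 100% = bacteria with antibiotic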
GDH-TPI counter-1 – inhibits GDH-TPI coupling enzymes, artifact for Mtb FBA screen; GDH-TPI coupled enzyme counterscreen, NADH absorbance; inhibition, % at 4.8 µM; 1.2% of 360,000 active; AID 588335; in the data active means inhibition above about 30%;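 further: 0% = DMSO wells and 100% = wells lacking the enzyme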
CCHF vOTU inh – CCHFV vOTU protease inhibition | AID 651958 | inhibition, % at 11.5 µM | Pep-AMC fluorescence | 0.55% of 370,000 active; in the data active means inhibition above about 30%; further: 0% = vehicle wells with enzyme and 100% = no enzyme wells
RecA splice inh – inhibitors of M. tuberculosis RecA intein splicing | 0.75% of 290,000 active | inhibition, % (no concentration beside the values) | AID 2221 | cell-free RecA intein splicing, fluorescence | P9WHJ3; in the data active means inhibition above about 30%;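 further: 0% = vehicle wells and 100% = reference inhibitor control wells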
Mtb FBA inh conf – confirmation of M. tuberculosis fructose-bisphosphate aldolase inhibitors; shares compounds with Mtb FBA inh; purified M. tuberculosis FBA, fluorescence read-out; inhibition, % at 1 µM; 78% of 5,600 active; AID 651616;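 further: 0% = vehicle wells and 100% = reference inhibitor wells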
GDH-TPI counter-2 – GDH-TPI inhibition counter-screen for FBA inhibitors; shares compounds with Mtb FBA inh; GDH-TPI coupled enzyme counterscreen, fluorescence; inhibition, % at 1 µM; 81% of 5,600 active; AID 652141; in the data active means inhibition above about 10%
GDH-TPI dose – GDH-TPI dose response counter-screen for Mtb FBA. shares compounds with Mtb FBA inh. GDH-TPI coupled enzyme assay, fluorescence, artifact counterscreen. IC50, µM. 79% of 170 active. AID 652145; call rule not given here
Starred values were filed as active, the others as inactive; / = not tested or not shown. Most compounds without a hit are left out; they make up all but 4.2% or so of the library. Unless noted, no stated cut-off is given here; in the data, active means inhibition above about 27%; inactive means the rest.

SMILES	Mtb FBA inh	Mtb bLac sens	GDH-TPI counter-1	CCHF vOTU inh	RecA splice inh	Mtb FBA inh conf	GDH-TPI counter-2	others
COC(=O)[C@]12C[C@H](CC(=O)NCCCN3CCCC3=O)C(=O)N(Cc3cccc4ccccc34)C1=C[C@H](COCc1ccccc1)O[C@@H]2C	/	/	/	-1	/	/	/
O=C(CSc1nnc(-c2cccs2)o1)Nc1cc(Cl)cc(Cl)c1	/	/	/	11	/	/	/
COC1C=CC(CNC(=O)c2cc3c(=O)n4cccc(C)c4nc3n2C)(OC)O1 (stereo unspecified)	36*	-8	23	-26	-3	176*	109*
CCCCOCCCNC(=O)C[C@@H]1C(=O)N2CCCC3=C2[C@@]1(C(=O)OCC)CCC3	/	/	/	-6	/	/	/
Nc1c(C(=O)NCc2ccco2)c2nc3ccccc3nc2n1CCN1CCOCC1	72*	2	14	-117	-153	108*	89*
C[C@@H]1CCCN1c1ccc2c(c1)O[C@H]1CCN(C1)S2(=O)=O	/	/	/	0	/	/	/
C[C@H](O)C(=O)C1=Nc2c(nc(N)[nH]c2=O)NC1	27*	-2	19	-41	/	41*	33*
CCOC(=O)Cn1c(C(F)(F)F)nc2nc(Cl)c(Cl)nc21	55*	/	11	-77	/	102*	62*
O=C(O)CN1C(=O)S/C(=C\c2cccnc2)C1=O	2	5	13	1	-1	/	/
O=S(=O)(Nc1cccnc1)c1cccc(C(F)(F)F)c1	1	0	-8	2	-2	/	/
COc1ccc(/C=C/c2c(-c3cccc(C)c3)oc3ccc(N4CCOCC4)cc23)cc1	35*	-15	27	16	-7	103*	98*
COC(=O)C1CN(C(=O)OC(C)(C)C)C2=C1C(=O)CC(C)(C(=O)OC(C)(C)C)C2 (stereo unspecified)	/	/	/	6	/	/	/
Cc1c(NCc2cccnc2)cccc1C(=O)O	100*	-6	-2	-2	-4	112*	100*
O=C(O)CCN1C(=O)c2ccc(NC(=O)c3ccco3)cc2C1=O	10	-2	4	-4	-1	/	/
Cc1ccc(-n2nc(C)c3c(C)c(CCC(=O)O)c(C)nc32)cc1C	40*	3	2	-8	1	1	0
C#CCN1C[C@@]2(O)CC[C@@H](O)[C@@H](OC)[C@@H]2[C@@]1(C)[C@H](O)CC=C(C)C	/	/	/	1	/	/	/
O=C(OC12CCCN(C1)/C(=C/c1cccnc1)C2)c1ccccc1 (stereo unspecified)	/	/	/	1	/	/	/
CCOC(=O)c1ccc(NC(=O)C(C)N2C(=O)c3ccccc3C2=O)cc1 (stereo unspecified)	-1	5	2	6	/	/	/
c1ccc(-c2nnc(-c3ccco3)o2)cc1	42*	-2	4	7	-1	64*	49*
Cc1cc(C)c2cc(C#N)c(NCCCNC(=O)c3cccnc3)nc2c1	47*	/	10	-15	/	32*	30*
Cc1ccc2nc(-c3ccc(NC(=O)CSc4nc(N)cc(=O)[nH]4)cc3)sc2c1	37*	-5	24	-88	-3	73*	42*
C/C(=N/NC(=O)CSc1nnc(SCc2ccc(C)cc2)s1)c1cccc(O)c1	/	/	/	7	/	/	/
CC(C)CN1C[C@@H]2CSCCS(=O)(=O)N2C1=O	/	/	/	-10	/	/	/
CC(=O)c1cccc(NC(=O)c2cnn3ccccc23)c1	3	-1	4	8	1	/	/
C[C@H](O)[C@@H]1C(=O)N2CCc3c([nH]c4c(-c5ccc6c(c5)OCO6)cccc34)[C@@H]2C[C@@H]1N(C)C(=O)NC1CCCCC1	/	/	/	-9	/	/	/
SMILES	Mtb FBA inh	Mtb bLac sens	GDH-TPI counter-1	CCHF vOTU inh	RecA splice inh	Mtb FBA inh conf	GDH-TPI counter-2	others
CCOC(=O)c1cc2c(=O)n3ccccc3nc2n(CC2CCCO2)c1=NC(C)=O (stereo unspecified)	/	8	18	-288	/	/	/
CN(C(=O)[C@H]1O[C@@H](n2cnc3c(=O)[nH]c(N)nc32)[C@H](O)[C@@H]1O)C1CCCCC1	/	/	/	-4	/	/	/
CCCCCn1c(N)c(C#N)c2nc3ccccc3nc21	111*	0	21	-66	-374	-3	-5
COc1ccc(S(=O)(=O)N(CCCN2CCCC2=O)Cc2cc3c(C)cc(C)cc3[nH]c2=O)cc1	33*	/	29	4	/	13	8	GDH-TPI dose=>10
O=C(N/N=C/c1ccc(N2CCOCC2)cc1)C1COc2ccccc2O1 (stereo unspecified)	38*	-3	15	-36	-2	44*	41*
CCOC(=O)c1cc2c(=O)n3ccccc3nc2n(C)c1=NC(=O)c1c(-c2c(F)cccc2Cl)noc1C	33*	-10	-5	-16	/	162*	132*
